± gives the standard deviation of the averaged measurements. Whole data set: some 1,700 compounds, median “fraction of GFP-LC3-positive cells (≥5 vesicles/cell)” near 0.43, cut for the highest 2% near 0.81. Many of the other results were omitted from the sample, so the highest values are more common in it than they were.
These compounds were tested on CbCln3 Δex7/8/Δex7/8 GFP-LC3 cerebellar neuronal cells (assay: fraction of GFP-LC3-positive cells (≥5 vesicles/cell); higher = more autophagosome accumulation).
Outline: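 Wild-type or mutant CbCln3 cerebellar cells stably expressing GFP-LC3 (2 × 10^3/well, 384-well) received ~50 nL compound in DMSO by pin transfer, in duplicate, for 24 h at 33 °C. Hoechst 33342 and LysoTracker Red were added for the final 30 min before 3.2% PFA fixation and 10× imaging of three fields per well. CellProfiler counted GFP-LC3 vesicles per cell. The value is the fraction of cells with 5 or more vesicles, averaged over duplicates, with out-of-focus images excluded.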

Compound | fraction of GFP-LC3-positive cells
CCCCCCCCCCCCCCC[C@@H](O)[C@H](CO)NC(=O)CCCCCCC [C8 Dihydroceramide] | 0.428
CCCCCCCCCCCCCCC[C@@H](O)[C@H](CO)NC(=O)CCCCCCC | 0.494
CN(CCc1ccc(Cl)c(Cl)c1)CC(O)COc1ccc(NS(C)(=O)=O)cc1 (stereo unspecified) | 0.503
CC(=N)NCc1cccc(CN)c1 | 0.371
Cc1c(N(C)CS(=O)(=O)[O-])c(=O)n(-c2ccccc2)n1C.[Na+] [Dipyrone] | 0.447
O=c1c(O)c(-c2ccc(O)cc2)oc2cc(O)cc(O)c12 [Kaempferol] | 0.294
O=C1C=CC(=O)c2c1ccc1c2ccc2ccccc21 [Chrysene-1,4-quinone] | 0.883
O=C1CCc2c(ccc3ccccc23)O1 [Splitomycin] | 0.354
N=C(N)NS(=O)(=O)c1ccc(N)cc1 [Sulfaguanidine] | 0.43
CN(C)CC/C=C1\c2ccccc2COc2ccccc21.Cl [Doxepin hydrochloride] | 0.567
CCCc1c(OCCCCc2nnn[nH]2)ccc(C(C)=O)c1O | 0.398 ± 0.011
Cc1c(N)c(=O)n(-c2ccccc2)n1C [Ampyrone] | 0.49
CO[C@@H]1[C@H](N(C)C(=O)c2ccccc2)C[C@H]2O[C@]1(C)n1c3ccccc3c3c4c(c5c6ccccc6n2c5c31)C(=O)NC4 | 0.636
O=P(O)(O)C(O)c1ccc2ccccc2c1 (stereo unspecified) | 0.425
CN(C)CC/C=C1\c2ccccc2CSc2ccccc21.Cl [Dosulepin hydrochloride] | 0.637
CN(C)CCn1nnnc1SCC1=C(C(=O)O)N2C(=O)[C@@H](NC(=O)Cc3csc(N)n3)[C@H]2SC1.Cl [Cefotiam hydrochloride] | 0.488
CCCCC/C=C\C[C@@H](O)/C=C/C=C/C=C/[C@@H](O)CCCC(=O)O [5(S),12(R)-DiHETE all trans] | 0.354
Nc1cc(N2CCCCC2)nc(N)[n+]1OS(=O)(=O)[O-] | 0.38
CCCC(=O)Nc1ccc(OCC(O)CNC(C)C)c(C(C)=O)c1.Cl (stereo unspecified) [Acebutolol hydrochloride] | 0.518
CN(C(=O)CN(CCO)CC(=O)N(C)C(C)(C)Cc1ccccc1)C(C)(C)Cc1ccccc1 [Oxethazaine] | 0.384
CCCCC[C@H](O)/C=C/[C@H]1[C@H](O)CC(=O)[C@@H]1CCCCCCC(=O)O | 0.346
CCCCC[C@H](O)/C=C/[C@H]1[C@H](O)CC(=O)[C@@H]1CCCCCCC(=O)O [Prostaglandin E1] | 0.349
O=c1[nH]c2cc(C(F)(F)F)ccc2n1-c1cc(C(F)(F)F)ccc1O | 0.292
C[n+]1ccccc1/C=N/O.[Cl-] [Pralidoxime chloride] | 0.428
Clc1ccc(COC(Cn2ccnc2)c2ccc(Cl)cc2Cl)c(Cl)c1 (stereo unspecified) [Miconazole] | 0.337
CC1(C)S[C@@H]2[C@H](NC(=O)[C@H](N)c3ccccc3)C(=O)N2[C@H]1C(=O)OC1OC(=O)c2ccccc21.Cl (stereo partly specified) [Talampicillin hydrochloride] | 0.422

Compound | fraction of GFP-LC3-positive cells
CN/C(=N/CCSCc1nc[nH]c1C)NC#N [Cimetidine] | 0.473
Cn1cnc([N+](=O)[O-])c1Sc1ncnc2[nH]cnc12 [Azathioprine] | 0.388
CCCCC/C=C\C/C=C\C/C=C\C/C=C\CCCC(=O)O[C@@H](CO)COCCCCCCCCCCCCCCCC [1-Hexadecyl-2-arachidonoyl-glycerol] | 0.517
CCCCC/C=C\C/C=C\C/C=C\C/C=C\CCCC(=O)O[C@@H](CO)COCCCCCCCCCCCCCCCC | 0.311
CC(C)n1c(/C=C/[C@H](O)C[C@H](O)CC(=O)[O-])c(-c2ccc(F)cc2)c2ccccc21.[Na+] [Fluvastatin sodium salt] | 0.123
CC(CNC1CCCCC1)OC(=O)c1ccccc1.Cl (stereo unspecified) [Hexylcaine hydrochloride] | 0.411
O=C1NC(=O)C(c2ccccc2[N+](=O)[O-])=C1Nc1ccc(O)c(Cl)c1 | 0.364
CN[C@@H]1C(O[C@H]2O[C@H](CO)[C@@H](N)[C@H](O)[C@H]2O)O[C@H]2C[C@@H](N)[C@@H](O[C@H]3[C@H](O)[C@@H](O)[C@H](N)C[C@@H]3N)OC2[C@@H]1O (stereo partly specified) [Apramycin] | 0.274
CCCCCCCCCC(=O)N[C@@H](CCCN=C(N)N)C(=O)N[C@H](C(=O)N[C@@H](CCCCN)C(=O)N[C@@H](CCCN=C(N)N)C(=O)CCl)C(C)C | 0.536
CCCCC/C=C\C/C=C\CC1OC1C/C=C\CCCC(=O)O (stereo unspecified) | 0.392
CCCCC/C=C\C/C=C\CC1OC1C/C=C\CCCC(=O)O (stereo unspecified) [8,9-Epoxyeicosatrienoic acid] | 0.41
CCCCCC/C=C/CCCCCCCCC(=O)O [10(Z)-Heptadecenoic acid] | 0.419
CCCC[C@@H](C=O)NC(=O)OC(C)(C)C | 0.447
COc1c2occc2c(OC)c2c(=O)cc(C)oc12 [Khellin] | 0.508
Cl.c1cnc(N2CCN(Cc3ccc4c(c3)OCO4)CC2)nc1 [Piribedil hydrochloride] | 0.496
Clc1ccc(COC(Cn2ccnc2)c2ccc(Cl)cc2Cl)cc1.O=[N+]([O-])O (stereo unspecified) [Econazole nitrate] | 0.353
COC(=O)C1=C(C)NC(C)=C([N+](=O)[O-])C1c1ccccc1C(F)(F)F (stereo unspecified) | 0.449
CC(=O)N(CC(C)C(=O)O)c1c(I)cc(I)c(N)c1I (stereo unspecified) [Iocetamic acid] | 0.312
COc1cc(S(C)=O)ccc1-c1nc2ncccc2[nH]1 (stereo unspecified) [Sulmazole] | 0.364
CN(C)CCCN1c2ccccc2Sc2ccccc21.Cl [Promazine hydrochloride] | 0.434
C#C[C@]1(O)CC[C@H]2[C@@H]3CCC4=C(CCC(=O)C4)[C@H]3CC[C@@]21C [Norethynodrel] | 0.389
COc1ccc2cc([C@@H](C)C(=O)[O-])ccc2c1.[Na+] [(R) -Naproxen sodium salt] | 0.478
Cl.NC(CO)C(=O)NNCc1ccc(O)c(O)c1O (stereo unspecified) [Benserazide hydrochloride] | 0.411
CC(C)(C)c1cc(O)c(C(C)(C)C)cc1O [2,5-ditertbutylhydroquinone] | 0.696
COc1cc2nc(N(C)CCCNC(=O)C3CCCO3)nc(N)c2cc1OC.Cl (stereo unspecified) [Alfuzosin hydrochloride] | 0.474
